# From PubChem
# Rows were chosen to be rich in hits. Some 32% of all compounds tested hit in one or more screens of this group.
# PostGolgi yeast: growth inhibition of a yeast mutant, post-Golgi transport screen | inhibition, % at 10 µM | 98,000 tested, 0.9% active | post-Golgi transport phenotypic cell assay;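 also: yeast cells grown in 1536-well plates; yeast grown about 18 h at 30C before absorbance read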
# CYP2C9 act: CYP2C9 (human) activation; recombinant CYP2C9, luciferin-H conversion, luminescence; stronger effect = higher value; factor 1 = untreated enzyme, 0 = blocked; activation factor at 5 µM; P11712; 96,000 tested, 1.4% active;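 active = activation factor of 2 or more for CYP2C9 at a 5 µM dose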;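 also: 0 = sulfaphenazole-blocked wells and 1 = vehicle-only wells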
# Target sequence (P11712 whole entry, looked up): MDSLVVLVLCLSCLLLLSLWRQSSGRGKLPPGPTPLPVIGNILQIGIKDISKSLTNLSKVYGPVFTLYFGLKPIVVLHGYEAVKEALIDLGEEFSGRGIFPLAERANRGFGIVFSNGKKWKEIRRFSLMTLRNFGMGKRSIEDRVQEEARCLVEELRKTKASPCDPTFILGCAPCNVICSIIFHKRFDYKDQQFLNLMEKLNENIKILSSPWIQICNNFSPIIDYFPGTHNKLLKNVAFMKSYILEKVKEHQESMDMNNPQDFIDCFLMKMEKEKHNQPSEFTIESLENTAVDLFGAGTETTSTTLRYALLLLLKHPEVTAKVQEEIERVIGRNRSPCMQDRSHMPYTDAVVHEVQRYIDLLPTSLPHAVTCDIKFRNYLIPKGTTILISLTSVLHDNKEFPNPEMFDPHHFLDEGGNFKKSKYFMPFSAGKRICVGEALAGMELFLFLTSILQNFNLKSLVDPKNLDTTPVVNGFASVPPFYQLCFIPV
# CYP2C19 activ: activators of human cytochrome P450 2C19 | P33261 | recombinant CYP2C19, luciferin-H EGE luminescence; stronger effect = higher value; 0 = fully inhibited enzyme, 1 = untreated enzyme | activation factor at 5 µM | 96,000 tested, under 10 active | AID 1025;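 active = activation factor of at least 2 at 5 µM in the primary screen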;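 also: 0 = wells with 2.5 mM tranylcypromine and 1 = vehicle-only wells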
# CYP2C19 inh: blocks human cytochrome P450 2C19 | P33261 | CYP2C19 Supersomes, luciferin-H EGE luminescence, 30 min | inhibition, % at 5 µM | 96,000 tested, 21% active | AID 778;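 active = CYP2C19 inhibition above a set limit at 5 µM in the primary screen, cut at about 50% in these data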;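 also: plate controls were negative control wells for no effect and 2.5 mM tranylcypromine positive control for full effect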
# CYP2C9 inh: human CYP2C9 inhibition; P11712; CYP2C9 Supersomes, luciferin-H conversion, luminescence; inhibition, % at 5 µM; 96,000 tested, 20% active;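 active = blocking of liver enzyme CYP2C9 beyond about 50% at 5 µM, limit read from the data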
# PostGolgi ctrl: yeast control strain growth, post-Golgi counter-screen; efflux-deficient yeast background strain, growth absorbance A615, 16 h; inhibition, % at 10 µM; 98,000 tested, 5% active; AID 738
# Active calls of the source: *; nt = no result shown. Rule as the data show it, unless noted: active = inhibition above about 30%; inactive = the rest.
SMILES,PostGolgi yeast,CYP2C9 act,CYP2C19 activ,CYP2C19 inh,CYP2C9 inh,PostGolgi ctrl
Clc1ccccc1C1CC(c2ccccc2)Nc2ncnn21 (stereo not drawn),-1.3,0.6,0.6,38.4,40.5,22.5
O=S(=O)(Nc1ccc(S(=O)(=O)N2CCCCCC2)cc1)c1cccs1,-5.4,0.1,1.2,-18.4,90.6*,-11.1
c1ccc(CSc2nnc(-c3c[nH]c4ccccc34)o2)cc1,-3.8,1,1.1,-10.1,0.3,24.1
COc1ccc(N2CCN(Cc3cc(=O)oc4ccc(C)cc34)CC2)cc1,-2.0,1,0.9,9.6,-2.9,10.9
Cc1cccc(C(=O)O)c1NC(=O)c1ccc(F)cc1,0.0,nt,nt,nt,nt,1.9
CNC(=O)NC(=O)CSc1nc2ccccc2n1CCOC,-1.6,0.8,0.9,6.6,18.6,18.6
COC(=O)c1cn(C(=O)c2ccco2)c2ccccc12,1.9,0.8,1,-3.3,17.3,-12.0
Cc1cccc(N2CCN(CC(=O)Nc3ccccc3[N+](=O)[O-])CC2)c1C,-0.6,0.3,0.6,43.5,67.2*,31.6*
COc1ccc(CCCNC(=O)CC#N)cc1OC,-7.2,1,1,2.1,-4.1,-2.3
CC(C)=CCSc1nnc([C@@H](NC(=O)OC(C)(C)C)C(C)C)o1,13.6,0.6,0.4,55.2*,44.3,5.6
CCCCCc1cc(O)c2c(C)cc(=O)oc2c1,9.1,0.4,0.3,69.9*,59.4*,60.9*
CC(Sc1nnc(N)s1)C(=O)Nc1ccc(N2CCOCC2)cc1 (stereo not drawn),6.9,1.1,1.1,-5.1,-12.0,16.8
O=C(CN1CCN(c2ccccn2)CC1)Nc1ccc(Cl)c(C(F)(F)F)c1,-1.7,0.9,1,4.5,5.4,17.3
O=S(=O)(Nc1ccc(N2CCCCC2)cc1)c1cccc2cccnc12,1.4,1.1,0.9,8.0,-5.6,37.7*
COc1ccc(-n2c(-c3ccccc3)nnc2-c2ccc(Cl)cc2)cc1,-0.8,1,1,-0.9,-3.5,13.1
COC(=O)c1ccc(OCC(=O)c2ccccc2)cc1,5.1,0.7,0.3,74.9*,29.9,6.5
O=C(CCCOc1ccc(Cl)cc1Cl)N/N=C\C1CCCCC1,-1.3,0.8,0.1,91.5*,16.1,17.3
O=S(=O)(Nc1ccc(S(=O)(=O)Nc2cccc3ccccc23)cc1)c1ccccc1,-5.8,0.1,0.2,83.4*,90.5*,-6.7
CCOc1ccc(C2NC(=O)c3n[nH]c(C)c32)cc1 (stereo not drawn),-0.9,1.1,0.3,68.6*,-8.0,9.3
Cc1cccc(C2CC(c3ccc(Cl)cc3)Nc3nc(N)nn32)c1 (stereo not drawn),5.5,0.7,0.8,16.0,30.0,8.6
Fc1ccccc1CSc1nc2ncccc2[nH]1,0.2,0.6,0.3,66.1*,36.4,1.9
Cc1ccc(S(=O)(=O)N(CC(=O)NCCC2=CCCCC2)Cc2ccccc2F)cc1,0.3,0.5,0.8,21.6,51.7*,26.9
O=S(=O)(Nc1nccs1)c1ccc(NS(=O)(=O)c2cccs2)cc1,4.1,0.1,1.1,-11.0,89.6*,1.8
CCCCOC(=O)CSc1nnc(N)s1,1.5,0.8,0.5,51.7*,15.8,1.1
COc1ccc(CN(CCC#N)C(=S)NC(=O)c2ccccc2)cc1,10.1,0.1,0.7,32.2,91.7*,7.9
SMILES,PostGolgi yeast,CYP2C9 act,CYP2C19 activ,CYP2C19 inh,CYP2C9 inh,PostGolgi ctrl
CCOC(CNC(=O)c1cccn2c(=O)c3cc(Cl)ccc3nc12)OCC,-4.3,0.3,0.8,21.8,66.0*,21.7
Cn1cnnc1SCC(=O)c1ccc2c(c1)CCCC2,1.4,1.1,0.8,19.6,-9.8,2.2
C=CCn1c(SC(C)C(=O)NCc2ccc3c(c2)OCO3)nc2scc(-c3ccccc3)c2c1=O (stereo not drawn),-33.4,0.2,0.2,75.6*,79.9*,23.3
CCOCCCN(Cc1ccco1)C(=O)c1cc2c(=O)[nH]c3ccc(C)cc3c2s1,1.8,0.8,0.8,18.6,20.9,16.3
COc1ccc(CNCCNC(=O)c2ccco2)c(OC)c1OC,-3.7,1,1,4.6,-2.9,2.4
Cc1ccc(-c2cc(C(=O)Nc3nn[nH]n3)c3ccccc3n2)cc1,-0.3,0.9,1.1,-13.7,12.0,2.6
O=C(COc1ccc(S(=O)(=O)NC2CCCCC2)cc1)NCc1cccnc1,18.1,0.7,1.1,-9.8,29.9,4.1
CCOc1ccc(Br)cc1S(=O)(=O)NCCN(C)C,0.2,1.1,1.1,-14.5,-7.9,5.0
c1ccc(-n2c(Cc3cn4ccsc4n3)nnc2N2CCOCC2)cc1,7.9,1.1,1.1,-8.1,-13.3,-1.7
CCCc1ccc(OCc2ccc(C(=O)OC)o2)c(OC)c1,-2.8,0.6,0.6,35.8,40.7,26.2
C=CCNC(=O)c1ccc(CNS(=O)(=O)c2ccc(NC(C)=O)cc2)cc1,-3.0,0.4,0.9,8.9,57.0*,-0.8
O=C(NCC1CCCO1)c1cccs1 (stereo not drawn),10.9,1,1,-0.4,-1.3,-9.7
COc1cccc(NS(=O)(=O)c2ccc(OC)c(OC)c2)c1,0.5,1.9,0,99.6*,-88.5,14.3
CCOCCCNC(=O)C(NC(=O)CNC(C)=O)c1ccc(C)cc1 (stereo not drawn),-7.6,1.2,1.2,-24.0,-19.0,7.0
CCn1ncc(C2=NOC(C(=O)Nc3cnn(C45CC6CC(CC(C6)C4)C5)c3)C2)c1C (stereo not drawn),-0.2,0.9,0.9,10.3,11.4,20.9
CSc1cccc(NC(=O)c2nnn(Cc3ccccc3)c2N)c1,-4.4,0.8,0.9,11.2,18.3,18.7
O=C(CCn1nc(-c2ccc(Cl)cc2)ccc1=O)NCc1cccnc1,-1.7,0.7,1,-1.8,26.9,5.7
COc1cc(/C=N/NC(=O)c2cccnc2)ccc1OS(=O)(=O)c1ccc(F)cc1,-1.6,0.2,0.3,66.7*,83.4*,9.9
Cc1ccc(Cn2nc(C)c3cc(C(=O)OCC(N)=O)sc32)cc1,-7.4,0.7,1,0.1,31.3,-2.6
CN1CCN(C/C(=C2/N=C(c3ccccc3)OC2=O)N(C)C)CC1,-5.2,1.1,1.1,-7.5,-10.8,26.0
O=C(N/N=C\c1ccc(Cl)cc1Cl)c1sccc1-n1cccc1,-3.0,0.5,0.7,32.9,50.6*,7.0
